Screens from PubChem BioAssay.
TTR transcr act: activators of transthyretin transcription. SH-SY5Y TTR promoter Gaussia luciferase, luminescence; 100% = recombinant luciferase protein wells. activation, % at 16.7 µM. 92,000 tested, 1.3% active;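 active = activation above the mean of all tested compounds plus 3 SD, cut at about 9.5% in these data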;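 also: cells exposed to compounds for one day before reading; 0% = median of all test compound wells on the plate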
HuH7 TTR inh: decreases TTR transcription in HuH7 cells in activator counter-screen; shares compounds with TTR transcr act; HuH7 TTR promoter-Gaussia luciferase reporter, luminescence; inhibition, % at 16.7 µM; 1,100 tested, 4% active; AID 1117279;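 active = average inhibition above the solvent-only control wells' mean plus 3 SD, cut at about 15% in these data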;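 also: 0% = cells with DMSO only and 100% = cells with inhibitor control FD; inhibitors lower well luminescence so higher value means more inhibition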
TTR up confirm: confirmation of human transthyretin transcription activators; shares compounds with TTR transcr act; AID 1117280; activation, % at 16.7 µM; SHSY5Y TTR promoter Gaussia luciferase, luminescence; 100% = purified Lucia enzyme wells, no cells; 1,100 tested, under 10 active;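 active = mean activation above a set limit taken from the earlier primary screen, cut at about 11% in these data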;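 also: 0% = DMSO-treated cells and 100% = recombinant Lucia luciferase without cells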
An asterisk follows results filed as active. Many of the other results were omitted from the sample, so hits are more common in it than they were.

SMILES | TTR transcr act | others
COc1ccc(C2CC(=O)Nc3cc(OC)c(OC)cc32)cc1 (stereo not given) | 0.0
COc1ccc(CNS(=O)(=O)CC2NCCc3ccccc32)cc1 (stereo not given) | 0.5
O=C(COc1ccc(-n2cnnn2)cc1)Nc1ccc(F)c(F)c1F | -0.6
C[C@@H]1CN([C@H](C)CO)C(=O)c2cc(NC(=O)Cc3cn(C)c4ccccc34)ccc2O[C@H]1CN(C)C(=O)Nc1ccc2c(c1)OCO2 | -3.9
Cc1cc2nc(-c3ccccc3)c(CC3CCCCC3)n2c(C)c1Br | 22.5* | HuH7 TTR inh=-8.1;TTR up confirm=0.7
Cc1ccc(CCNC(=O)C2CCC(CNc3c(N4CCCC4)c(=O)c3=O)CC2)cc1 (stereo not given) | -0.2
O=C(OCC#CCSc1nnc(-c2cccc3ccccc23)o1)c1ccc(Cl)c(C(F)(F)F)c1 | 0.0
CCOC(=O)[C@]12CCCC3=C1N(CCC3)C(=O)[C@@H](CC(=O)N1CCOCC1)C2 | -0.2
CC1SC(c2ccccc2Cl)NC1=O (stereo not given) | 10.8* | HuH7 TTR inh=-3.9;TTR up confirm=-0.4
Cc1nc2sc(C(=O)NCc3ccc4c(c3)OCO4)c(N)c2c(C)c1Cl | 0.5
Nc1ncnc2c1ncn2[C@H]1C[C@H](O)[C@@H](CO)O1 | 8.9
COc1cccc(NC(=O)C2Cc3ccccc3CN2C(=O)c2ccco2)c1 (stereo not given) | 1.2
CC1CCc2sc3nc(NCc4ccco4)n4ncnc4c3c2C1 (stereo not given) | 2.1
O=Nc1ccc(Cl)cn1 | 0.3
CN1CCN(C2CN(Cc3ccccc3)S(=O)(=O)C2)CC1 (stereo not given) | 8.3
COC(=O)c1cnc(NNS(=O)(=O)c2ccc(Cl)cc2)nc1C(F)(F)F | 10.6* | HuH7 TTR inh=-14.1;TTR up confirm=-0.6
CC(C)(C)S(=O)N1Cc2cc(CO)cc(-c3ccccc3)c2[C@H]1CCO (stereo not given in full) | -0.3
CC(/C=N\NC(=O)Cn1cncn1)=C/c1ccc(C(C)C)cc1 | 0.1
Cc1ccc(C)c(SCC(=O)NNC(=O)c2csc(N3CCOCC3)n2)c1 | 30.9* | HuH7 TTR inh=-14.2;TTR up confirm=-0.6
CCCCn1c(=O)n(Cc2cccc(F)c2)c(=O)c2c1ncn2Cc1ccco1 | 19.3* | HuH7 TTR inh=-4.8;TTR up confirm=-0.3
CCCCNC(=O)C1(C)CCC(=O)N1CC(F)(F)F (stereo not given) | -0.1
CCSc1nc2ccccc2n1S(=O)(=O)c1ccccc1 | 30.5* | HuH7 TTR inh=3.8;TTR up confirm=0.2
O=C(NCc1nc2ccccc2[nH]1)C1=C[C@H](C2CC2)C[C@H](OCCCCO)O1 | 10.1* | HuH7 TTR inh=-26.0;TTR up confirm=0.0
O=C(NCCc1c[nH]c2ccccc12)OCc1cn(-c2ccccc2Cl)nn1 | 0.6
O=C(COC(=O)c1ccccn1)Nc1cccc(Cl)c1Cl | 1.5
SMILES | TTR transcr act | others
Cn1c(=O)c2cccnc2c(=O)n1C | -1.7
Cc1nc(C)c(-c2ccc(SCc3ccc(Cl)cc3)nn2)s1 | -1.9
C[C@H]1[C@@H](NC(=O)C2CCC2)CC[C@@]23CCCN2C(=O)CCC[C@@H]13 | 2.2
c1cc2ccn(CC3CC3)c2cc1-c1ccc2ccn(CC3CC3)c2c1 | 7.3
COc1ccc(CN2C(=O)[C@]3(NCCc4c3[nH]c3ccc(OC)cc43)c3cc(Br)ccc32)cc1 | 0.2
COC(=O)[C@]12C[C@H](CC(=O)NCc3cccc(C(F)(F)F)c3)C(=O)N(Cc3ccccc3)C1=C[C@H](COCc1ccccc1)O[C@@H]2C | 0.4
CC(=O)c1cc(-c2cccc(CO)c2)c(=O)n2c1CCC2 | 1.0
COCCCNC(=O)/C=C/[C@H]1O[C@@H](n2cnc3c(NC(=O)c4ccccc4)ncnc32)[C@H](O)[C@@H]1O | 3.0
CCCn1c(=O)c(Cc2ccccc2)c(O)c2ccccc21 | 10.7* | HuH7 TTR inh=-12.4;TTR up confirm=-1.2
COC(=O)[C@]12C[C@H](CC(=O)N3CCOCC3)C(=O)N(Cc3ccc(Cl)cc3Cl)C1=C[C@H](C1CCCC1)O[C@@H]2C | -0.6
O=C(NNC(=S)NC1CC2C=CC1C2)c1ccncc1 (stereo not given) | 0.9
O=C(Nc1ccc(Cl)cc1Cl)O[C@@H]1CC[C@@]23CCCN2C(=O)CCC[C@H]3C1 | -1.9
COC(=O)C[C@H]1CC[C@@H]2[C@H](COc3ccc(NC(=O)c4cnccn4)cc3C(=O)N2C)O1 | 0.1
CCOc1cc(NC(=O)c2ccco2)c(OCC)cc1NC(=O)CCc1ccccc1OC | -1.5
O=C(NCCc1c[nH]c2ccccc12)OCc1cn(-c2cccc(Cl)c2)nn1 | -0.1
O=C(NCc1ccccn1)c1ccc(Cl)cc1Cl | 0.3
CC(=O)Nc1nc(COc2ccccc2)cs1 | -0.8
O=C(COc1ccccc1C(=O)NCc1ccccc1)Nc1ccc(I)cc1 | 0.0
COc1ccc([C@@H]2CC=C(C(=O)O)[C@H](c3ccccc3F)N2S(=O)(=O)c2ccccc2C)cc1 | 14.2* | HuH7 TTR inh=16.4*;TTR up confirm=-0.8
O=C(NNC(=O)c1cc(-c2ccc(Br)cc2)nc2ccccc12)c1csc(N2CCOCC2)n1 | -3.8
O=C(NCC1CCCO1)c1ccc2c(=O)n(-c3ccc(F)cc3)c(=S)[nH]c2c1 (stereo not given) | 12.1* | HuH7 TTR inh=-11.3;TTR up confirm=-0.6
COC(=O)C(CCSC)NC(=O)C(NC(=O)C1CCC(C)CC1)C(C)C (stereo not given) | -2.4
Cc1noc(C)c1COc1ccc(C(=O)Nc2ccccc2)cc1 | 0.4
CC(C)(C)OC(=O)N1CCC[C@H]1c1nnc(SCC(=O)Nc2ccc(Br)cc2)o1 | -0.9
C#CCNC(=O)C[C@H]1C[C@@]2(C(=O)OC)C(=C[C@H](COCc3ccccc3)O[C@@H]2C)N(Cc2ccco2)C1=O | 0.3
SMILES | TTR transcr act | others
CN(CCc1ccccc1)C(=O)c1cccc(NC(=O)Cc2cccc(NC(=O)C3CCN(C(=O)c4ccccc4)CC3)c2)c1 | 9.9* | HuH7 TTR inh=-6.5;TTR up confirm=0.3
c1ccc2cc3[nH]c(CNc4nc(N5CCOCC5)nc5c4ncn5-c4ccsc4)nc3cc2c1 | 7.7
CCCCCCCCN1C(=O)[C@@H](CC(=O)NCCCCc2ccccc2)C[C@@]2(C(=O)OC)C1=C[C@H](COCc1ccccc1)O[C@@H]2C | 1.0
COc1ccc(C(=O)Nc2ccccc2C(=O)O)cc1Cl | 78.4* | HuH7 TTR inh=-8.6;TTR up confirm=-0.6
COc1ccc(C(=O)N2CCC(=O)N(C(CO)Cc3ccccc3)CC2)cc1 (stereo not given) | 13.4* | HuH7 TTR inh=-10.5;TTR up confirm=-0.2
COC(=O)[C@]12C[C@H](CC(=O)N3CCN(C(=O)C4CC4)CC3)C(=O)N(Cc3cccc4ccccc34)C1=C[C@H](C1CCCC1)O[C@@H]2C | -1.5
C[C@H]1[C@@H](N(C)Cc2cccs2)CC[C@@]23CCCN2C(=O)CCC[C@@H]13 | -1.6
CC(C)C[C@H]1COc2cccc(F)c2S(=O)(=O)N1Cc1cn(CCC2OCCCO2)nn1 | 1.8
CC1=C(C#N)C(NC(=O)c2ccc(C)cc2)(C(F)(F)F)C(=O)N1 (stereo not given) | 2.0
Nc1[nH]c2cc(C(F)(F)F)ccc2c1C(=O)NCc1ccc(F)cc1 | 2.1
Cc1cc(C)cc(OCC(=O)NNC(=O)c2ccoc2C)c1 | 0.6
CCOC(=O)CCCNC(=O)O[C@@H]1CC[C@@]23CCCN2C(=O)CCC[C@H]3C1 | 3.7
CC1(C)Oc2ccc3ccc(=O)oc3c2C[C@H]1O | 1.5
CCN(CC)C(=O)C1=C(C)N(CCC2=CCCCC2)C(=O)C(CC(=O)NCCCCc2ccccc2)C1 (stereo not given) | -1.9
O=c1c2cc3cc(Cl)ccc3nc2ncn1CCc1ccc(O)cc1 | -0.5
CCc1cccc(C)c1NC(=O)CN1C(=O)NC(CCc2ccccc2)C1=O (stereo not given) | 15.4* | HuH7 TTR inh=-1.7;TTR up confirm=-1.2
C=CCN(C(=O)[C@@H](CCCC)[C@@H](O)c1ccc2ccccc2c1)c1ccccc1 | -0.6
